Some test systems named below: HCT-15 colon; HT29 colon; SNB-75 CNS; SNB-19 CNS; U251 CNS; PC-3 prostate; SK-MEL-5 melanoma; UACC-62 melanoma; LOX IMVI melanoma; SK-MEL-28 melanoma; EKVX NSCLC; SN12C renal; UO-31 renal; TK-10 renal; ACHN renal; CAKI-1 renal; A498 renal; CCRF-CEM leukemia; MOLT-4 leukemia.
Common to all, as to test: NCI-60 one-dose screen, 48 h (100 = growth as untreated, 0 = no growth, -100 = all killed)
What all share (settings): 10 µM unless noted

About 83,000 compounds went through this panel and 20% of them were active in at least one assay; those are over-represented in the sample as a whole.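 Cell lines were cultured in 96-well plates, exposed to a single compound concentration, and assessed for percent growth 48 hours later.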 Values without a mark were called inactive. Calls of active or inactive are those of the source. Rule for the calls: active = growth percent below 10; inactive = the rest.

For `COc1ccc(-c2cc(-c3cc(OC)ccc3O)[nH]c(=O)c2C#N)cc1`, the growth in the test with HCT-15 colon was 60.2%; in the test with HT29 colon, 28.4%; in the test on SNB-75 CNS it was 58.9%; in the test with SNB-19 CNS it was 65.4%; in the test on U251 CNS it was 22.5%; in the test with PC-3 prostate, 52%. Besides, the growth with SK-MEL-5 melanoma was 31.4%; in the test with UACC-62 melanoma, 41.4%; with LOX IMVI melanoma, 40.5%; in the test on SK-MEL-28 melanoma it was 67.5%; in the test with EKVX NSCLC it was 96%; in the test on SN12C renal it was 66.3%. Besides, the growth with UO-31 renal was 44.1%; in the test with TK-10 renal, 76.1%; with ACHN renal, 81%; in the test with CAKI-1 renal, 77.6%; with A498 renal it was 37.5%; in the test with CCRF-CEM leukemia, 46.3%. Besides, in the test on MOLT-4 leukemia, the growth is 32%.
Turning to `CN(C)c1ccc(C#Cc2c(F)cccc2Cl)cc1`, the growth is 78.4% in the test with HCT-15 colon; 73.7% with HT29 colon; 75% with SNB-75 CNS; 111% in the test on SNB-19 CNS; 89.1% in the test with U251 CNS; 70.5% with PC-3 prostate. Besides, the growth in the test with SK-MEL-5 melanoma was 85.3%; in the test on UACC-62 melanoma, 87.6%; in the test with LOX IMVI melanoma, 81.3%; in the test with SK-MEL-28 melanoma it was 105%; in the test with EKVX NSCLC, 63.5%; with SN12C renal it was 82.2%. The growth in the test on UO-31 renal was 41.2%; in the test on TK-10 renal, 96.8%; with ACHN renal, 83.5%; in the test with CAKI-1 renal it was 82.4%; in the test on A498 renal, 42.6%; in the test with MOLT-4 leukemia, 89.4%.
On to `CNC(=O)c1cc(Oc2ccc3nc(NC(=O)Nc4cc(C(F)(F)F)cc(C(F)(F)F)c4)sc3c2)ccn1`, for which the growth with HCT-15 colon was -4.69% (active); in the test with HT29 colon it was -71.3% (active); with SNB-75 CNS it was -71.3% (active); with SNB-19 CNS, 2.44% (active); in the test on U251 CNS, -81.8% (active); in the test on PC-3 prostate, -38.9% (active). For the same compound, the growth in the test with SK-MEL-5 melanoma was -47.6% (active); with UACC-62 melanoma, -63.3% (active); with LOX IMVI melanoma, -87.5% (active); in the test on SK-MEL-28 melanoma, -71% (active); in the test with EKVX NSCLC it was -18.7% (active); in the test with SN12C renal, -18.7% (active). The growth in the test with UO-31 renal is -69.9% (active); in the test with TK-10 renal it was -54.8% (active); in the test with ACHN renal, -52.9% (active); with CAKI-1 renal, -17.6% (active); in the test with A498 renal, -58.8% (active); in the test on CCRF-CEM leukemia, 7.33% (active). Also, the growth in the test on MOLT-4 leukemia was 0.825% (active).
As to `O=C1Nc2ccccc2SC1c1ccccc1Cl` (stereo not drawn), the growth in the test with HCT-15 colon is 110%; in the test with HT29 colon it was 46%; in the test with SNB-75 CNS, 34.5%; in the test with SNB-19 CNS, 111%; in the test with U251 CNS, 112%; with PC-3 prostate, 92.8%. Besides, the growth in the test on SK-MEL-5 melanoma is 106%; in the test on UACC-62 melanoma, 101%; with LOX IMVI melanoma, 107%; with SK-MEL-28 melanoma it was 104%; in the test on EKVX NSCLC, 95.2%; in the test with SN12C renal, 108%. The growth in the test with UO-31 renal was 103%; with TK-10 renal, 88.7%; in the test on ACHN renal, 115%; with CAKI-1 renal, 71.9%; in the test with A498 renal, 96.3%; with CCRF-CEM leukemia, 83.9%. Also, in the test with MOLT-4 leukemia, the growth was 86.4%.
As for `N[C@@H]1CCC[C@H]1NCCCCN1C(=O)c2cccc3cccc(c23)C1=O`, the growth is 81.8% in the test with HCT-15 colon; 33.8% in the test on HT29 colon; 84.4% with SNB-75 CNS; 85.5% in the test with SNB-19 CNS; 59% in the test on U251 CNS; 61.6% with PC-3 prostate. Also, the growth in the test with SK-MEL-5 melanoma is 93.1%; in the test with UACC-62 melanoma it was 95.7%; with LOX IMVI melanoma, 24.4%; in the test with SK-MEL-28 melanoma, 89.5%; in the test with EKVX NSCLC, 85.6%; in the test on SN12C renal, 73.7%. Further, the growth was 56.2% with UO-31 renal; 76.6% in the test with TK-10 renal; 52.9% in the test on ACHN renal; 81.3% with CAKI-1 renal; 34.8% in the test on A498 renal; 98.4% in the test with CCRF-CEM leukemia. The growth in the test on MOLT-4 leukemia is 30.8%.
In the case of `N#Cc1c(-c2ccc(C(F)(F)F)cc2)cc(N2CC(O)C2)n2c1nc1ccccc12`, the growth with HCT-15 colon was 85.7%; in the test on HT29 colon, 74%; with SNB-75 CNS, -18.5% (active); with SNB-19 CNS, 24.8%; with U251 CNS it was 40.2%; with PC-3 prostate it was 39.6%. The growth is 67.5% in the test on SK-MEL-5 melanoma; 33.9% in the test with UACC-62 melanoma; 53.2% in the test on LOX IMVI melanoma; 59.7% with SK-MEL-28 melanoma; 63.6% in the test with EKVX NSCLC; 72.3% with SN12C renal. Further, the growth in the test with UO-31 renal is 54.5%; in the test with TK-10 renal, 64%; in the test on ACHN renal, 43.4%; in the test on CAKI-1 renal it was 72.1%; in the test on A498 renal it was -4.38% (active); with CCRF-CEM leukemia it was 102%. In addition, the growth with MOLT-4 leukemia is 103%.
For the compound `CN(C)c1ccc2cc(-c3ccc(Cl)c(Cl)c3)c(N)nc2c1`, the growth is 32.1% with HCT-15 colon; 2.59% (active) with HT29 colon; 63.3% in the test with SNB-75 CNS; 63.6% in the test on SNB-19 CNS; 31.1% with U251 CNS; 27.6% in the test with PC-3 prostate. Besides, the growth is -58.8% (active) in the test with SK-MEL-5 melanoma; 57.2% with UACC-62 melanoma; 20.6% in the test on LOX IMVI melanoma; 47.4% in the test on SK-MEL-28 melanoma; 26.3% in the test with EKVX NSCLC; 33.2% in the test with UO-31 renal. Further, the growth in the test with TK-10 renal was 27.9%; in the test on ACHN renal, 52.3%; in the test with CAKI-1 renal, 39.5%; in the test on A498 renal, 40.9%; with CCRF-CEM leukemia, 58%; in the test with MOLT-4 leukemia, 31%.
Take `O=C1C2=C(CCN(Cc3ccccc3)C2)N2CCN=C2N1Cc1ccc(C(F)(F)F)cc1`: the growth in the test on HCT-15 colon is 13%; with HT29 colon, 31%; in the test with SNB-75 CNS it was 38.1%; in the test on SNB-19 CNS, 27.7%; with U251 CNS it was 21.8%; with PC-3 prostate, 20.3%. For the same compound, the growth with SK-MEL-5 melanoma was 14.2%; in the test with UACC-62 melanoma, 18.4%; in the test with LOX IMVI melanoma it was 29.2%; with SK-MEL-28 melanoma, 47.1%; in the test on EKVX NSCLC it was 20.6%; in the test with SN12C renal it was 23.1%. Moreover, the growth is 25.4% in the test with UO-31 renal; 37.7% in the test on TK-10 renal; 31.3% with ACHN renal; 28.6% in the test on CAKI-1 renal; -0.0454% (active) in the test on A498 renal; 52.6% with CCRF-CEM leukemia. For the same compound, the growth with MOLT-4 leukemia was 59.8%.
Take `O=C1CSC(c2ccccc2O)N1c1nnc(Cn2cnnc2)o1` (stereo not drawn): the growth with HCT-15 colon is 66.2%; in the test on HT29 colon it was 99.1%; in the test with SNB-75 CNS, 66.8%; with SNB-19 CNS it was 90.4%; with U251 CNS it was 79.7%; in the test with PC-3 prostate, 79.4%. Besides, the growth in the test with SK-MEL-5 melanoma was 95.1%; with UACC-62 melanoma, 90.8%; with LOX IMVI melanoma, 78.5%; in the test with SK-MEL-28 melanoma, 102%; with EKVX NSCLC, 81.8%; in the test with SN12C renal it was 79.6%. Further, the growth with UO-31 renal was 46.7%; with TK-10 renal, 145%; in the test with ACHN renal, 89.4%; in the test with CAKI-1 renal, 71.3%; in the test on A498 renal, 106%; in the test with MOLT-4 leukemia, 61.5%.

For the origin of these results see PubChem BioAssay (NCI).
